# Assay results reported in PubChem BioAssay (NCATS).
# Records with an inconclusive call do not appear. Calls of active or inactive are those of the source. Calls follow the shape of the dose curve; as a rule, active = well fitted cell-killing curve with a large enough effect; inconclusive = small, poorly fitted or top-dose-only effect; inactive = no such curve, though single readings can be large or run the other way.
# Experiment: qHTS of pediatric cancer cell lines to identify multiple opportunities for drug repurposing: Primary screen for A673 cells (AID 1347092); also: nearly all actives have a fitted effect of over 45% in size
# Settings: A673 Ewing sarcoma viability, CellTiter-Glo ATP luminescence, 48 h; series mostly up to 46 µM; activity change, negative = cytotoxic: at the top concentration
# From the text: Drug repurposing or repositioning has been offered as a strategy for drug development in oncology programs. This approach has special potential for childhood cancers and other rare or orphan diseases, where the expected return on new drug development has been a disincentive to pharmaceuticals. […] In this project we exploit the poly-pharmacology of drugs to discover new indications via phenotypic screening of a panel of 19 well-characterized cell lines derived from solid tumors seen in children and adolescents. The goal is to identify approved drugs with previously unrecognized anticancer properties that has the potential to reveal new mechanisms and biological processes involved in carcinogenesis or drug resistance. We employed a titration-based paradigm (quantitative high-throughput screening or qHTS), where all compounds were tested at multiple concentrations for their effect on cell viability. Concentration-response curves (CRCs) were derived directly from the primary screen, and both potency and efficacy values were used to identify compounds with robust bioactivity profiles. We screened the NIH Chemical Genomics Center (NCGC) Pharmaceutical Collection (NPC) and Mechanism Interrogation Plate (MIPE) small molecule collections of approved and investigational compounds against these cell lines; and measured metabolically active cells after 48 hours of compound treatment as a proxy for cell viability. […] Assay Submitter: Nathalia J. Martinez, National Center for Advancing Translational Sciences, National Institutes of Health, Rockville, MD, USA; email: natalia.martinez@nih.gov. Shen, M et al. Quantitative high-throughput phenotypic screening of pediatric cancer cell lines identifies multiple opportunities for drug repurposing. Oncotarget 2017 Dec 19;9(4):4758-4772. PMID 29435139.
# The cells were obtained from University of North Carolina (UNC), Pediatric Preclinical Testing Program (PPT), and Coriell Institute (CI). qHTS cell viability assay: Cells were assayed in growth media at a density of 500-1,000 cells/well. Five microliters of cells were dispensed into 1,536-well, white, solid-bottom, TC-treated plates (Greiner Bio One) using a multidrop dispenser and incubated at 37 degrees C, 5% CO2, under a humidified atmosphere for 5 hours. Twenty-three nanoliters of compounds and controls (neutral control DMSO or positive control bortezomib at final concentration of 2.3 uM) were subsequently transferred by Kalypsys pintool. For primary screens, the MIPE collection was tested at 11-point dilutions (final concentrations range from 0.78 nM to 46 µM) and the NPC collection at 8-point dilutions (final concentrations range from 0.59 nM to 46 µM). Compounds tested in follow-up screens were assayed at 11-point dilutions. Cells were incubated for 48 hours, followed by addition of 3 uL of CellTiter-Glo (Promega). After a 15min incubation at room temperature, samples were analyzed for luminescence intensity using a ViewLux High-throughput CCD imager equipped with clear filters.
# % is scaled to controls: 0 for no effect and ±100 for the full control effect; potency is read from the fitted curve at half-maximal effect.
SMILES,"activity change, negative = cytotoxic",Potency
O=C(OCC(O)CO)c1ccccc1Nc1ccnc2cc(Cl)ccc12 (stereo not given),-12.3% (inactive),–
CC(C)(CO)[C@@H](O)C(=O)NCCCO,6.66% (inactive),–
CC(=O)[C@H]1CC[C@H]2[C@@H]3C[C@H](C)C4=CC(=O)CC[C@]4(C)[C@H]3[C@@H](O)C[C@]12C,-7.71% (inactive),–
CN(C)CCOc1ccccc1Cc1ccccc1,-7.22% (inactive),–
CC1=C(C(=O)O)N2C(=O)[C@@H](NC(=O)[C@H](N)c3ccc(O)cc3)[C@H]2SC1,7.19% (inactive),–
CC(=O)Oc1ccc(C(=C2CCCCC2)c2ccc(OC(C)=O)cc2)cc1,-7.19% (inactive),–
O=c1[nH]c(=O)n([C@H]2C[C@H](O)[C@@H](CO)O2)cc1C(F)(F)F,–,1680 nM (active)
O=C1OC2(c3ccc(O)cc3Oc3cc(O)ccc32)c2ccccc21,-13.2% (inactive),–
C[C@]12CC[C@@H]3c4ccc(O)cc4CC[C@H]3[C@@H]1C[C@@H](O)[C@@H]2O,-4.76% (inactive),–
C[C@H]1[C@H](NC(=O)/C(=N/OC(C)(C)C(=O)O)c2csc(N)n2)C(=O)N1S(=O)(=O)O (stereo in doubt),16.8% (inactive),–
COc1cc2c(cc1OC)C(=O)C(CC1CCN(Cc3ccccc3)CC1)C2 (stereo not given),-21.9% (inactive),–
c1ccc(OCc2ccc(CCCN3CCOCC3)cc2)cc1,-5.28% (inactive),–
Cc1onc(-c2c(Cl)cccc2Cl)c1C(=O)N[C@@H]1C(=O)N2[C@@H]1SC(C)(C)[C@@H]2C(=O)O,8.81% (inactive),–
CC(=O)OCC(=O)[C@@]12N=C(C)O[C@@H]1C[C@H]1[C@@H]3CCC4=CC(=O)C=C[C@]4(C)[C@H]3[C@@H](O)C[C@@]12C,-0.921% (inactive),–
COc1cc2c(cc1OC)C(C(C(=O)N(CCc1ccc(OC)c(OC)c1OC)CCc1ccc(OC)c(OC)c1OC)c1ccccc1)=NCC2 (stereo not given),-12.9% (inactive),–
CC[N+](CC)(CCNC(=O)C(=O)NCC[N+](CC)(CC)Cc1ccccc1Cl)Cc1ccccc1Cl,8.45% (inactive),–
OC[C@H]1O[C@@H](n2cnc3c(=S)nc[nH]c32)[C@H](O)[C@@H]1O,–,266 nM (active)
COc1ccc(C2C(=O)c3ccccc3C2=O)cc1,12.4% (inactive),–
Oc1cc(O)c2c(c1)O[C@H](c1ccc(O)c(O)c1)[C@H](O)C2,7.07% (inactive),–
CC(=O)Oc1ccc(C(c2ccc(OC(C)=O)cc2)c2ccccn2)cc1,-23.1% (inactive),–

SMILES,"activity change, negative = cytotoxic",Potency
c1ccc(CNCCNCc2ccccc2)cc1,4.76% (inactive),–
CCOC(=O)n1ccn(C)c1=S,-16.6% (inactive),–
Cc1cccc(C)c1NC(=O)CN1CCN(CCCC(c2ccc(F)cc2)c2ccc(F)cc2)CC1,12.6% (inactive),–
CC(C)n1nc(-c2cc3cc(O)ccc3[nH]2)c2c(N)ncnc21,–,10600 nM (active)
COc1cc(C=C2CCC/C(=C\c3ccc(O)c(OC)c3)C2=O)ccc1O,–,266 nM (active)
CC(=O)OCC(=O)NCCCOc1cccc(CN2CCCCC2)c1,-3.52% (inactive),–
COC(=O)[C@@H]1CC2=CC(=O)CC[C@]2(C)[C@@]23O[C@@H]2C[C@@]2(C)[C@@H](CC[C@@]24CCC(=O)O4)[C@H]13,11.1% (inactive),–
Oc1c(Cl)cc(Cl)cc1Sc1cc(Cl)cc(Cl)c1O,-10.5% (inactive),–
CC(C)(C)CC(C)(C)c1ccc(OCCOCC[N+](C)(C)Cc2ccccc2)cc1,–,10600 nM (active)
Cc1ncc(CSSCc2cnc(C)c(O)c2CO)c(CO)c1O,2.57% (inactive),–
COC(=O)C1=C(C)NC(C)=C(C(=O)O[C@@H]2CCCN(Cc3ccccc3)C2)[C@@H]1c1cccc([N+](=O)[O-])c1,-29.8% (inactive),–
NC(=O)c1cc[n+](CC2=C(C(=O)[O-])N3C(=O)[C@@H](NC(=O)Cc4cccs4)[C@H]3SC2)cc1,45.8% (inactive),–
OC[C@H]1O[C@H](O[C@]2(CCl)O[C@H](CCl)[C@@H](O)[C@@H]2O)[C@H](O)[C@@H](O)[C@H]1Cl,4% (inactive),–
CCOc1ccc2nc3cc(N)ccc3c(N)c2c1,–,26600 nM (active)
O=C1c2ccccc2C(=O)C1c1ccccc1,4.5% (inactive),–
CCCCC(CC)CN=C(N)NC(N)=NCCCCCCN=C(N)NC(N)=NCC(CC)CCCC (stereo not given),–,1680 nM (active)
N[C@@H](CCC(=O)N[C@@H](CS)C(=O)NCC(=O)O)C(=O)O,10.2% [at 16.1 µM] (inactive),–
COc1cc(OC)cc(OC)c1,11.9% (inactive),–
CCCCC1=NC2(CCCC2)C(=O)N1Cc1ccc(-c2ccccc2-c2nn[nH]n2)cc1,7.84% (inactive),–
COc1cccc(OC)c1C(=O)N[C@@H]1C(=O)N2[C@@H]1SC(C)(C)[C@@H]2C(=O)O,8.1% (inactive),–
